Results on 40 compounds are retold here after PubChem BioAssay (NCI).

About 79,000 compounds went through this panel and 15% of them were active in at least one assay; those are over-represented in the sample as a whole. Unmarked numbers belong to inactive results. The source made the active and inactive calls. Cut-off read from the data, not from the text of the source: active = growth inhibition above about 70%; inactive = the rest.

The nature of the first experiment: NCI Yeast Anticancer Drug Screen. Data for the bub3 strain (AID 167). To be noted: S. cerevisiae bub3 mutant strain, at 50.0 µM, stronger effect = higher value. In outline: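 Inhibition values come from growth of compound-treated mutant yeast normalised to vehicle-treated controls.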
On to `O=C1CSC(c2ccc(Cl)c(Cl)c2)N1c1nncs1` (stereo not given), for which the growth inhibition is 14.7%.

On to `COc1ccccc1C1OC2=C(Nc3ccc([N+](=O)[O-])cc3N2)C1=O` (stereo not given), for which the growth inhibition is 16.9%.

For `COC(=O)C1=C(\O)C[C@@]2(C)CC[C@@H](C(=O)OC)C2C/C=C\1C(=O)OC` (stereo not given in full), the growth inhibition was -8.6%.

As to `O=C1Nc2ncnc(Cl)c2Cc2ccccc21`, the growth inhibition is -6.15%.

As for `COc1ccc2c(c1)OC(=O)C(S(=O)(=O)c1ccccc1)C2` (stereo not given), the growth inhibition is 1.2%.

With `C[C@@H](CO)OCOCc1ccccc1`, the growth inhibition is 7.3%.

`CC(=O)N(C1CCCCC1)C1CCCCC1`: the growth inhibition is -2.2%.

With `CCCC(/C(C)=N/NC(N)=O)C1CCCCC1` (stereo not given), the growth inhibition was -5.1%.

For `COC(=O)c1cc(C(=O)OC)c(CC(=O)C(=O)Nc2ccc(Cl)c(C(F)(F)F)c2)nc1CC(=O)C(=O)Nc1ccc(Cl)c(C(F)(F)F)c1`, the growth inhibition is 12.2%.

Take `Cc1cc(=O)c2cc3ccc4cccc5ccc(c2[nH]1)c3c45`: the growth inhibition is -6.85%.

Take `CC(C)=C1C(=O)C[C@]2(C)C[C@H]3O[C@]3(C)CC[C@@H]3O[C@@]3(C)CC[C@@H]12`: the growth inhibition is -1.65%.

In the case of `Cc1ccc(C(=O)Nc2ccc3c(c2)Cc2ccccc2-3)cc1`, the growth inhibition was -20.6%.

Consider `COc1ccc(C(CC(=O)O)c2ccccc2)cc1` (stereo not given), for which the growth inhibition is -29.8%.

As for `COc1cc(/C=C2\C(=O)N(C(=O)c3ccc(NC(C)=O)cc3)N=C2C)ccc1O`, the growth inhibition is -51%.

`CNS(=O)(=O)c1ccccc1C(=N)c1ccccc1`: the growth inhibition is -45.9%.

On to `C/C(CC(=O)CCC(=O)Nc1cccc(C(F)(F)F)c1)=N\NC(=O)NN`, for which the growth inhibition was -13.9%.

Consider `O=C(OCCN1CCOCC1)c1cc2ccccc2oc1=O`, for which the growth inhibition is -0.2%.

In the case of `CCCCCCCCCCCCCCCC(=O)N(CCCCCCCCCCC(=O)O)CC(O)C(O)C(OC1OC(CO)C(O)C(O)C1O)C(O)CO` (stereo not given), the growth inhibition is 50.6%.

On to `COc1ccc2c(c1)C=C(C(C)(C)C)NS2(=O)=O`, for which the growth inhibition was 59%.

Turning to `O=c1[nH]c2cc(Cl)ccc2nc1/C=C(\O)c1ccc(O)cc1`, the growth inhibition was -20%.

Take `CC(C)NC(=O)Nc1cccc(Cl)c1`: the growth inhibition is -23.2%.

For the compound `CCOP(=O)(OCC)C1(O)CC(n2cc(C)c(=O)[nH]c2=O)OC1CO` (stereo not given), the growth inhibition was -5.05%.

With `Cc1ccc(C(=O)CSC2=NCCN2)cc1Cl`, the growth inhibition is -11.9%.

Regarding `CCOCCOC(=O)C1CCC(=O)N1CN(C(C)=O)c1cc(OC)ccc1OC` (stereo not given), the growth inhibition was -0.5%.

With `CC1CC=C(C(O)C(C)C)C1` (stereo not given), the growth inhibition was 4.15%.

With `CC(=O)NC1=C(N2CCC2C)C(=O)c2ccccc2C1=O` (stereo not given), the growth inhibition was -43.9%.

Take `CC(COc1cc(Cl)c(Cl)cc1Cl)OC(=O)COc1ccc(Cl)cc1Cl` (stereo not given): the growth inhibition is 2.9%.

In the case of `NC1=CN(Cc2ccccc2)C2=N/C(=C\c3ccccc3)C(=O)N12`, the growth inhibition is 14.2%.

`Cc1cc2c(s1)C(=O)c1sccc1C2=O`: the growth inhibition is 87.2% (active).

In the case of `CCC(=O)Nc1cc(C)ccc1Cl`, the growth inhibition was 5.9%.

For `CCN1c2ccccc2CC(CCN(C(C)C)C(C)C)(C(N)=O)c2ccccc21` (stereo not given), the growth inhibition was -3.1%.

Take `COC1OC(COS(C)(=O)=O)C2OC(C)(C)OC12` (stereo not given): the growth inhibition is -9.3%.

Regarding `N#Cc1[nH]cnc1N`, the growth inhibition was 7.15%.

For `O=C(Oc1ccccc1OC(=O)c1ccc(Cl)cc1)c1ccc(Cl)cc1`, the growth inhibition is -2.65%.

Consider `O=C(O)c1ccnc2c(S(=O)(=O)O)cccc12`, for which the growth inhibition was 3.25%.

Consider `c1ccc(CN2COc3ccc4c5c(ccc4c3C2)OCN(Cc2ccccc2)C5)cc1`, for which the growth inhibition is 2.05%.

Consider `COc1ccc2cccc(C(=O)O)c2c1`, for which the growth inhibition is -15.6%.

In the case of `O=S1(=O)OCCOS(=O)(=O)C1(I)I`, the growth inhibition is -9.7%.

Take `O=[N+]([O-])c1ccc(P(=O)(O)c2ccc([N+](=O)[O-])cc2)cc1`: the growth inhibition is -11%.

Regarding `CC1(C)Nc2cc3c(cc2-n2cccc21)oc1ccccc13`, the growth inhibition is 30.4%.

Another experiment in a line: NCI Yeast Anticancer Drug Screen. Data for the mlh1 rad18 strain (AID 175). To be noted: S. cerevisiae mlh1 rad18 strain growth inhibition; at 50.0 µM; stronger effect = higher value. In outline: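 Test agents were incubated with a yeast strain of defined genotype (DNA damage repair defect). Inhibition of growth was derived by comparison with vehicle-exposed cultures.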
Turning to `O=C1CSC(c2ccc(Cl)c(Cl)c2)N1c1nncs1` (stereo not given), the growth inhibition is 23.4%.

Turning to `COc1ccccc1C1OC2=C(Nc3ccc([N+](=O)[O-])cc3N2)C1=O` (stereo not given), the growth inhibition is 28.1%.

Regarding `COC(=O)C1=C(\O)C[C@@]2(C)CC[C@@H](C(=O)OC)C2C/C=C\1C(=O)OC` (stereo not given in full), the growth inhibition was 34.8%.

Regarding `O=C1Nc2ncnc(Cl)c2Cc2ccccc21`, the growth inhibition is -12.1%.

As to `COc1ccc2c(c1)OC(=O)C(S(=O)(=O)c1ccccc1)C2` (stereo not given), the growth inhibition is 7.55%.

Take `C[C@@H](CO)OCOCc1ccccc1`: the growth inhibition is 19.5%.

Regarding `CC(=O)N(C1CCCCC1)C1CCCCC1`, the growth inhibition was 45%.

As for `CCCC(/C(C)=N/NC(N)=O)C1CCCCC1` (stereo not given), the growth inhibition is 2%.

With `COC(=O)c1cc(C(=O)OC)c(CC(=O)C(=O)Nc2ccc(Cl)c(C(F)(F)F)c2)nc1CC(=O)C(=O)Nc1ccc(Cl)c(C(F)(F)F)c1`, the growth inhibition is -17.9%.

With `Cc1cc(=O)c2cc3ccc4cccc5ccc(c2[nH]1)c3c45`, the growth inhibition was -5.85%.

As for `CC(C)=C1C(=O)C[C@]2(C)C[C@H]3O[C@]3(C)CC[C@@H]3O[C@@]3(C)CC[C@@H]12`, the growth inhibition is -66.5%.

With `Cc1ccc(C(=O)Nc2ccc3c(c2)Cc2ccccc2-3)cc1`, the growth inhibition is -10.8%.

Take `COc1ccc(C(CC(=O)O)c2ccccc2)cc1` (stereo not given): the growth inhibition was -28.6%.

For the compound `COc1cc(/C=C2\C(=O)N(C(=O)c3ccc(NC(C)=O)cc3)N=C2C)ccc1O`, the growth inhibition is -64%.

For the compound `CNS(=O)(=O)c1ccccc1C(=N)c1ccccc1`, the growth inhibition was -31.4%.

For the compound `C/C(CC(=O)CCC(=O)Nc1cccc(C(F)(F)F)c1)=N\NC(=O)NN`, the growth inhibition is -15.8%.

As to `O=C(OCCN1CCOCC1)c1cc2ccccc2oc1=O`, the growth inhibition was -2.65%.

`CCCCCCCCCCCCCCCC(=O)N(CCCCCCCCCCC(=O)O)CC(O)C(O)C(OC1OC(CO)C(O)C(O)C1O)C(O)CO` (stereo not given): the growth inhibition was -15.8%.

`COc1ccc2c(c1)C=C(C(C)(C)C)NS2(=O)=O`: the growth inhibition is 63.4%.

Regarding `O=c1[nH]c2cc(Cl)ccc2nc1/C=C(\O)c1ccc(O)cc1`, the growth inhibition is 13.7%.

For `CC(C)NC(=O)Nc1cccc(Cl)c1`, the growth inhibition is -1%.

As for `CCOP(=O)(OCC)C1(O)CC(n2cc(C)c(=O)[nH]c2=O)OC1CO` (stereo not given), the growth inhibition is -37.7%.

Turning to `Cc1ccc(C(=O)CSC2=NCCN2)cc1Cl`, the growth inhibition is 19.2%.

For `CCOCCOC(=O)C1CCC(=O)N1CN(C(C)=O)c1cc(OC)ccc1OC` (stereo not given), the growth inhibition is -39.5%.

As for `CC1CC=C(C(O)C(C)C)C1` (stereo not given), the growth inhibition is -0.9%.

With `CC(=O)NC1=C(N2CCC2C)C(=O)c2ccccc2C1=O` (stereo not given), the growth inhibition is -11.4%.

As to `CC(COc1cc(Cl)c(Cl)cc1Cl)OC(=O)COc1ccc(Cl)cc1Cl` (stereo not given), the growth inhibition is 7%.

Consider `NC1=CN(Cc2ccccc2)C2=N/C(=C\c3ccccc3)C(=O)N12`, for which the growth inhibition was -33.7%.

Regarding `Cc1cc2c(s1)C(=O)c1sccc1C2=O`, the growth inhibition is 89% (active).

As for `CCC(=O)Nc1cc(C)ccc1Cl`, the growth inhibition was -0.6%.

With `CCN1c2ccccc2CC(CCN(C(C)C)C(C)C)(C(N)=O)c2ccccc21` (stereo not given), the growth inhibition is -0.9%.

With `COC1OC(COS(C)(=O)=O)C2OC(C)(C)OC12` (stereo not given), the growth inhibition was 21.9%.

Consider `N#Cc1[nH]cnc1N`, for which the growth inhibition was 4.3%.

Take `O=C(Oc1ccccc1OC(=O)c1ccc(Cl)cc1)c1ccc(Cl)cc1`: the growth inhibition was 8.6%.

`O=C(O)c1ccnc2c(S(=O)(=O)O)cccc12`: the growth inhibition was 12.4%.

Consider `c1ccc(CN2COc3ccc4c5c(ccc4c3C2)OCN(Cc2ccccc2)C5)cc1`, for which the growth inhibition was -17.7%.

Regarding `COc1ccc2cccc(C(=O)O)c2c1`, the growth inhibition is -21.6%.

With `O=S1(=O)OCCOS(=O)(=O)C1(I)I`, the growth inhibition was 16.2%.

Regarding `O=[N+]([O-])c1ccc(P(=O)(O)c2ccc([N+](=O)[O-])cc2)cc1`, the growth inhibition is 34.7%.

`CC1(C)Nc2cc3c(cc2-n2cccc21)oc1ccccc13`: the growth inhibition is 27.4%.
